High-throughput results: PubChem BioAssay, National Center for Advancing Translational Sciences (NCATS)
Marburg entry – blocks Marburg virus binding or cell entry; Marburg virus pseudotype entry/binding inhibition, cell-based; hit rate 6.5% among 18,000; Potency, µM (titrated, usually from 49.2 µM), without a hit: top-dose activity change, negative = inhibition, most hits filed as inhibitors
LASV entry inh – Lassa virus entry inhibition. Lassa virus pseudotyped entry inhibition, cell-based qHTS. Potency, µM (highest dose often 49.2 µM), without a hit: at the highest dose activity change, negative = inhibition, usual class: inhibitors. hit rate 4.1% among 18,000
* marks the source's active call; other numbers are inactive results; ! = not active in a repeat; [ ] = dose if it differs, or a comment. An excerpt weighted towards active compounds, which were near 7.1% of everything screened. Calls follow the shape of the full dose curve; tested in HEK293 cells. % is scaled to controls: 0 for no effect and ±100 for the full control effect; potency is read from the fitted curve at half-maximal effect.

Screening COC(=O)C1=C(C)[C@@H](O)[C@@H](C)[C@](C)(c2cc(OC)c(C)c(OC)c2COc2ccccc2)O1 returned Marburg entry 26% and LASV entry inh -1%.
O=C1C(=O)c2ncccc2-c2cccnc21 was read as Marburg entry inconclusive and LASV entry inh 2.5µM*.
For O=P1(NCCCl)OCCCN1CCCl (centres undefined) the results were Marburg entry 6%[17.8 µM] and LASV entry inh 0%[17.8 µM].
Screening Cc1ccc(-c2cc(=O)c3cc(C)ccc3[nH]2)cc1 returned Marburg entry 25µM* and LASV entry inh inconclusive.
CN(C)CCC=C1c2ccccc2C=Cc2ccccc21 was read as Marburg entry 11µM* and LASV entry inh 32µM*!.
`COc1cc(NCCCC(C)N)c2ncccc2c1` (centres undefined) gave Marburg entry 8.9µM* and LASV entry inh 10µM*.
`O=C1NCC2(CCN(CCc3ccccc3)CC2)O1` gave Marburg entry -10% and LASV entry inh -8%.
`CNC(=O)[C@@H]1C[C@H](Sc2nc3ccccc3[nH]2)CN1Cc1ccccc1C(F)(F)F` gave Marburg entry -8% and LASV entry inh -22%.
C[C@H](NCc1ccccc1)c1ccccc1 was read as Marburg entry -1% and LASV entry inh 1%.
O=C(O)c1ccccc1-c1c2cc(I)c(=O)c(I)c-2oc2c(I)c(O)c(I)cc12 was read as Marburg entry -21% and LASV entry inh -24%.
Screening C=C(C)C(=O)OCCO returned Marburg entry 6% and LASV entry inh 4%.
Screening CC(=O)Nc1cccc(-c2cc3c(c4c2ccn4C)C2CCC3C2)c1 (centres undefined) returned Marburg entry -9% and LASV entry inh 27%.
`C=CS(=O)(=O)O` gave Marburg entry 22µM* and LASV entry inh -14%.
`C[C@@H]1C[C@H]2[C@@H]3CCC4=CC(=O)C=C[C@]4(C)[C@@]3(F)[C@@H](O)C[C@]2(C)[C@@]1(O)C(=O)COC(=O)c1cccc(S(=O)(=O)O)c1` gave Marburg entry 22% and LASV entry inh -18%.
For CC1(C)O[C@H]2OC([C@H](O)CON3C(=O)c4ccccc4C3=O)[C@H](O)[C@@H]2O1 (some centres undefined) the results were Marburg entry inconclusive and LASV entry inh -9%[8.59 µM].
For CCN(Cc1ccncc1)Cc1ccc2c(c1)CN(C(=O)c1ccc(C#CC(C)(C)O)o1)CCO2 the results were Marburg entry -5% and LASV entry inh 3%.
For Nc1ccc(/C=C/c2ccc(N)cc2S(=O)(=O)O)c(S(=O)(=O)O)c1 the results were Marburg entry 25µM* and LASV entry inh -5%.
COC(=O)CCC(=O)OC1(C)C(=O)C2=COC(c3ccc(OC)cc3)=CC2=C(Br)C1=O (centres undefined) was read as Marburg entry 2% and LASV entry inh -3%.
`COCC1CCCN(c2nc(CN3CCN(C(=O)c4ccco4)CC3)nc3ccccc23)C1` (centres undefined) gave Marburg entry -5% and LASV entry inh -14%.
For CCc1nc(CN2CCOc3ccc(C(O)C4CCCCC4)cc3C2)c(C)[nH]1 (centres undefined) the results were Marburg entry 13µM* and LASV entry inh inconclusive.
Screening c1ccc(CCNc2nc(-c3ccccc3)cs2)cc1 returned Marburg entry inconclusive and LASV entry inh 16µM*.
For COc1ccc(/C=C/C(=O)c2cc(O)ccc2O)cc1 the results were Marburg entry -20% and LASV entry inh 0.89µM*.
